GPR151 activ = activates the human receptor GPR151; activation, % at 11.2 µM; actives 1% (n = 650,000); Q8TDV0; PathHunter beta-arrestin GPR151 cells, luminescence; in the data active = activation above about 4.9%;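 also: 0% = median of compound wells and 100% = cells with positive control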
Target sequence (Q8TDV0 whole entry, looked up): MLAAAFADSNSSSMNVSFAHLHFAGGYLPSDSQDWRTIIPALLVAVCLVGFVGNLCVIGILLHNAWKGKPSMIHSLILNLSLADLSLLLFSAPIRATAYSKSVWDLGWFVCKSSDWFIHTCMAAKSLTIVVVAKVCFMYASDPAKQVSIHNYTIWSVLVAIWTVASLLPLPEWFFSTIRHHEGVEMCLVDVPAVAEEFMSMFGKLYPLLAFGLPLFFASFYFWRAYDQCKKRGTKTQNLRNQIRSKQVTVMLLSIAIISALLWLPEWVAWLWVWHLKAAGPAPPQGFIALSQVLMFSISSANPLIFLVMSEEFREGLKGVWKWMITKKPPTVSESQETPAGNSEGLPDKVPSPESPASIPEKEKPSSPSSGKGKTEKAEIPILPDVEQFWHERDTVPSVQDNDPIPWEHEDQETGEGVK
TEAD-YAP block = TEAD-YAP interaction inhibition | HEK-TIYL cells, TEAD-Gal4/YAP UAS-luciferase luminescence | inhibition, % at 9.12 µM | actives 1.4% (n = 640,000) | AID 1259422; in the data active = inhibition above about 32%;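 also: 0% = median of test compound wells and 100% = reference inhibitor wells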
MITF primary = human MITF inhibition, primary screen; O75030; AlphaScreen MITF homodimerization, bead proximity signal; inhibition, % at 2.6 µM; actives 0.91% (n = 650,000); in the data active = inhibition above about 50%;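 also: 0% = vehicle wells with protein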
FBW7 activator = activators of human E3 ligase FBW7; Q969H0; AlphaScreen FBW7–phospho-cyclin E peptide binding, activator screen; normalized activity (activation), % at 26.1 µM; actives 0.13% (n = 650,000); AID 1259310; in the data active = normalized activity above about 1.9%;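 also: purified mutant Fbw7 with reduced substrate affinity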
The depositor's hits bear a star; ! = not active in a repeat. Hits are enriched below; roughly 3.5% of the tested compounds scored in any of these assays.

For c1cncc(CNc2nc(NCc3nc4ccccc4[nH]3)c3ncn(-c4ccsc4)c3n2)c1 the results were GPR151 activ 1, TEAD-YAP block 86*, MITF primary -8 and FBW7 activator 0.
Screening CCOC(=O)c1[nH]c2c(c1C)C(=O)CC(c1ccc(F)cc1)C2 (stereo not drawn) returned GPR151 activ 1, TEAD-YAP block 49*, MITF primary -19 and FBW7 activator 2.3*.
For O=C(Nc1ccc2c(c1)OCCO2)c1ccccc1 the results were GPR151 activ 0, TEAD-YAP block 12, MITF primary 10 and FBW7 activator 0.
`COc1ccc(C(=O)[C@@H]2[C@@H](c3ccsc3)C(C#N)(C#N)[C@H]3C=Cc4ccccc4N23)cc1` gave GPR151 activ 4, TEAD-YAP block 60*, MITF primary 15 and FBW7 activator 0.
NC(=O)C1CCCc2c1[nH]c1ccc(Cl)cc21 (stereo not drawn) was read as GPR151 activ 1, TEAD-YAP block 7, MITF primary 15 and FBW7 activator 0.
For COc1ccccc1C(=O)NCCn1cc(SCC(=O)Nc2ccc(C)cc2)c2ccccc21 the results were GPR151 activ 0, TEAD-YAP block 1, MITF primary -2 and FBW7 activator 0.
For N#Cc1c(N)nc(SCC(=O)NCc2ccccc2)c(C#N)c1-c1ccccc1Cl the results were GPR151 activ 1, TEAD-YAP block 58*, MITF primary 10 and FBW7 activator 0.
CCOc1ccccc1C1CC(=O)NC(SCC(=O)OC)=C1C#N (stereo not drawn) was read as GPR151 activ 0, TEAD-YAP block 59*, MITF primary 7 and FBW7 activator 0.
For O=c1c(-c2ccc(Cl)cc2)c(N2CCN(c3ccccc3F)CC2)c1=O the results were GPR151 activ 1, TEAD-YAP block 42*, MITF primary 17 and FBW7 activator 0.
CCCCC[C@H]1/C=C/[C@@H]2[C@@H](C/C=C\CCCC(=O)O1)[C@@H](O)C[C@H]2O was read as GPR151 activ -1 and MITF primary -14.
For O=C1c2cccc3c(Oc4ccccc4[N+](=O)[O-])ccc(c23)C(=O)N1n1cnnc1 the results were GPR151 activ -1, TEAD-YAP block 36*, MITF primary 5 and FBW7 activator 0.
`COc1ccc(-c2cc(=O)c3cc(O)ccc3o2)cc1` gave GPR151 activ -3, TEAD-YAP block 43*, MITF primary 9 and FBW7 activator 0.
For Cc1cnc(Nc2ccccc2)nc1NCc1cccc(C(F)(F)F)c1 the results were GPR151 activ 2, TEAD-YAP block 50*, MITF primary 6 and FBW7 activator 0.
`O=C(Nc1ccc2c(c1)CN(C(=O)CCN1CCCO1)CC2)C1CCCO1` (stereo not drawn) gave GPR151 activ 0, TEAD-YAP block 2, MITF primary 15 and FBW7 activator 1.
Screening C=CCn1c(N2CCCCC2)cc(=O)n(C)c1=O returned GPR151 activ 2, TEAD-YAP block -7, MITF primary -6 and FBW7 activator 0.
For O=C(Nc1ccc(C(=O)c2ccc(Cl)cc2)c(Cl)c1)c1cc(Cl)ccc1O the results were GPR151 activ 1, TEAD-YAP block 40*, MITF primary 1 and FBW7 activator 0.
Screening COc1ccc(CNc2ccnc3c(-c4cncnc4)cnn23)cc1 returned GPR151 activ 2, TEAD-YAP block 44*, MITF primary 15 and FBW7 activator -1.
For O=C(Nc1nnc(-c2ccccc2)o1)c1ccc([N+](=O)[O-])o1 the results were GPR151 activ 1, TEAD-YAP block 11, MITF primary -14 and FBW7 activator 0.
`O=[N+]([O-])c1cc(O)c2ncccc2c1` gave GPR151 activ -2, TEAD-YAP block 21, MITF primary 103* and FBW7 activator 0.
For CCOc1cccc(/C=N/NC(=O)c2cccnc2)c1O the results were GPR151 activ 0, TEAD-YAP block 15, MITF primary 70* and FBW7 activator 0.
Screening Cc1ccc(Cc2c(C)nc3c(C(=O)NCc4cccnc4)cnn3c2C)cc1 returned GPR151 activ 1, TEAD-YAP block 49*, MITF primary 2 and FBW7 activator 0.
Cc1ccc(C)c(C(=O)CN2C3=NCCN3c3ccccc32)c1 was read as GPR151 activ 0, TEAD-YAP block 5, MITF primary -2 and FBW7 activator 0.
Screening O=C(Nc1cccc(-n2cnnn2)c1)C1CCCN(Cc2cc3ccccc3o2)C1 (stereo not drawn) returned GPR151 activ 0, TEAD-YAP block 41*, MITF primary 3 and FBW7 activator 0.
For CSc1ccc(CN2CCC(O)CC2)cc1 the results were GPR151 activ 0, TEAD-YAP block 0, MITF primary 9 and FBW7 activator 0.
COc1ccc(N2CCN(c3cc(=O)n(-c4ccc(Cl)cc4)c(=O)[nH]3)CC2)cc1 was read as GPR151 activ 0, TEAD-YAP block -3, MITF primary -26 and FBW7 activator 0.
For COCCNC(=O)/C(C#N)=C/c1cc(C)n(-c2ccccc2)c1C the results were GPR151 activ 0, TEAD-YAP block 65*, MITF primary 1 and FBW7 activator 0.
Cc1nc(CN2CCN(S(C)(=O)=O)CC2)cs1 was read as GPR151 activ 0, TEAD-YAP block -17, MITF primary -26 and FBW7 activator 0.
For COc1ccc(OC)c(N(CC(=O)Nc2cccc(Cl)c2C)S(=O)(=O)c2ccccc2)c1 the results were GPR151 activ 2, TEAD-YAP block 12, MITF primary 0 and FBW7 activator 0.
For CCOC(=O)c1nnn(-c2nonc2N)c1CN(Cc1ccccc1)C(C)C the results were GPR151 activ 1, TEAD-YAP block 44*, MITF primary 2 and FBW7 activator 0.
Screening OCc1nc2ccc(Cc3ccc4nc(CO)[nH]c4c3)cc2[nH]1 returned GPR151 activ 4, TEAD-YAP block 14, MITF primary 3 and FBW7 activator 0.
c1cc(-n2cnc(N3CCOCC3)n2)ccc1Nc1cc2cc(-c3cn[nH]c3)ccc2cn1 was read as GPR151 activ 1, TEAD-YAP block 92*, MITF primary 10 and FBW7 activator 0.
`CCCNc1nc(Nc2ccc3ncccc3c2)nc2c1ncn2-c1ccccc1` gave GPR151 activ 2, TEAD-YAP block 34*, MITF primary 5 and FBW7 activator 0.
COC(=O)c1ccc(Oc2c(C(F)(F)F)oc3cc(O)ccc3c2=O)cc1 was read as GPR151 activ 0, TEAD-YAP block -2, MITF primary 4 and FBW7 activator 0.
`CN(C)c1ccc(-c2ccc3ccccc3n2)cc1` gave GPR151 activ -7, TEAD-YAP block 76*, MITF primary 5 and FBW7 activator 1.
For O=C(C1CCN(Cc2ccccc2F)CC1)N1CCc2ccccc2C1 the results were GPR151 activ -1, TEAD-YAP block 6, MITF primary 49 and FBW7 activator 0.
Cc1ncn(-c2ccc(Nc3cc(-c4cccc(N5CCOCC5)c4)ccn3)cc2)n1 was read as GPR151 activ 1, TEAD-YAP block -11, MITF primary -12 and FBW7 activator 0.
